Experimental data as given in PubChem BioAssay (Tox21).
Values joined by “and” are separate entries in the source; they are usually repeats but may differ in a detail not shown here. Identical values can stand only once. Results filed as inconclusive are left out. Active and inactive are the calls of the source. Unless noted, calls follow the shape of the dose curve; as a rule, active = well fitted curve in the direction sought with a large enough effect in the repeat runs; inconclusive = weak or mixed curves; inactive = no such curve, though single readings can be large; an effect the other way counts as inactive or inconclusive.

Columns and labels:
[1] = qHTS assay to identify small molecule antagonists of the glucocorticoid receptor (GR) signaling pathway - cell viability counter screen (AID 720693); also: nearly all actives have a fitted effect of over 55% in size
[2] = qHTS assay for identifying genotoxic compounds that show differential cytotoxicity against isogenic chicken DT40 cell lines with known DNA damage response pathways - wild type cell line (AID 743012); also: nearly all actives have a fitted effect of over 60% in size; also: potency is read from the fitted curve at half-maximal effect
How it was run: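 Quantitative HTS on parental DT40 cells: 40 h compound treatment at 37 C/5% CO2, with viability then determined by CellTiter-Glo luminescence. Values serve as the DNA repair-proficient reference for differential cytotoxicity.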

[3] = qHTS assay for identifying genotoxic compounds that show differential cytotoxicity against isogenic chicken DT40 cell lines with known DNA damage response pathways - Rad54/Ku70 mutant cell line (AID 743015); also: nearly all actives have a fitted effect of over 60% in size; also: potency is read from the fitted curve at half-maximal effect
[4] = qHTS assay to identify small molecule antagonists of the androgen receptor (AR) signaling pathway - cell viability counter screen (AID 743033; also: nearly all actives have a fitted effect of over 45% in size)
[5] = qHTS assay to identify small molecule antagonists of the androgen receptor (AR) signaling pathway using the MDA cell line - cell viability counter screen (AID 743041; also: nearly all actives have a fitted effect of over 45% in size)
How it was run: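 Viability counter screen run alongside the AR antagonist reporter: cells seeded 5 h before compound, R1881 added, 16 h incubation at 37C without CO2, fluorescent CellTiter-Fluor signal quantified.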

[6] = molecular target: Androgen receptor (Homo sapiens) (UniProt P10275); assay: qHTS assay to identify small molecule agonists of the androgen receptor (AR) signaling pathway (AID 743036; active = well fitted activation curve with a large enough effect in the signal ratio in the repeat runs, with a control signal flat, not every such curve was filed as active; the % refers to the signal ratio)
How it was run: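 AR-UAS-bla HEK293 cells, plated 4 h before dosing, were treated with compound for 16 h at 37C. beta-Lactamase reporter read after 2 h with LiveBLAzer B/G FRET substrate at room temperature.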

[7] = molecular target: Androgen receptor (Homo sapiens) (UniProt P10275); assay: qHTS assay to identify small molecule agonists of the androgen receptor (AR) signaling pathway using the MDA cell line (AID 743040; also: nearly all actives have a fitted effect of over 20% in size)
How it was run: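 Luminescence from ONE-Glo, read after 30 min at room temperature, reflects MMTV-driven luciferase in MDA-kb2 cells (AR- and GR-responsive). Treatment lasted 16 h at 37C, 0% CO2.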

[8] = molecular target: Androgen receptor (Homo sapiens) (UniProt P10275); assay: qHTS assay to identify small molecule antagonists of the androgen receptor (AR) signaling pathway using the MDA cell line (AID 743042; also: nearly all actives have a fitted effect of over 55% in size; also: potency is read from the fitted curve at half-maximal effect)
How it was run: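 MDA-kb2 cells (human breast carcinoma, stably carrying an MMTV-luciferase reporter responsive to AR and GR) were plated at 3,000 cells/well and preincubated 5 hr at 37C, then given compound plus R1881 agonist for 16 h. ONE-Glo luminescence was read.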

[9] = qHTS assay for identifying genotoxic compounds that show differential cytotoxicity against isogenic chicken DT40 cell lines with known DNA damage response pathways - Rev3 mutant cell line (AID 743014); also: nearly all actives have a fitted effect of over 55% in size; also: potency is read from the fitted curve at half-maximal effect
[10] = molecular target: Androgen receptor (Homo sapiens) (UniProt P10275); assay: qHTS assay to identify small molecule antagonists of the androgen receptor (AR) signaling pathway (AID 743035; active = well fitted inhibition curve with a large enough effect in the signal ratio in the repeat runs, not every such curve was filed as active; the % refers to the signal ratio)
How it was run: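 Cell line: GeneBLAzer AR-UAS-bla GripTite (HEK293). Stimulus: R1881 added after compound. Exposure: 16 h, 37C, 5% CO2. Readout: LiveBLAzer B/G FRET fluorescence after 2 h at room temperature.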

Measured: Potency

Chain of Androgen receptor (Homo sapiens) (P10275 whole entry, looked up): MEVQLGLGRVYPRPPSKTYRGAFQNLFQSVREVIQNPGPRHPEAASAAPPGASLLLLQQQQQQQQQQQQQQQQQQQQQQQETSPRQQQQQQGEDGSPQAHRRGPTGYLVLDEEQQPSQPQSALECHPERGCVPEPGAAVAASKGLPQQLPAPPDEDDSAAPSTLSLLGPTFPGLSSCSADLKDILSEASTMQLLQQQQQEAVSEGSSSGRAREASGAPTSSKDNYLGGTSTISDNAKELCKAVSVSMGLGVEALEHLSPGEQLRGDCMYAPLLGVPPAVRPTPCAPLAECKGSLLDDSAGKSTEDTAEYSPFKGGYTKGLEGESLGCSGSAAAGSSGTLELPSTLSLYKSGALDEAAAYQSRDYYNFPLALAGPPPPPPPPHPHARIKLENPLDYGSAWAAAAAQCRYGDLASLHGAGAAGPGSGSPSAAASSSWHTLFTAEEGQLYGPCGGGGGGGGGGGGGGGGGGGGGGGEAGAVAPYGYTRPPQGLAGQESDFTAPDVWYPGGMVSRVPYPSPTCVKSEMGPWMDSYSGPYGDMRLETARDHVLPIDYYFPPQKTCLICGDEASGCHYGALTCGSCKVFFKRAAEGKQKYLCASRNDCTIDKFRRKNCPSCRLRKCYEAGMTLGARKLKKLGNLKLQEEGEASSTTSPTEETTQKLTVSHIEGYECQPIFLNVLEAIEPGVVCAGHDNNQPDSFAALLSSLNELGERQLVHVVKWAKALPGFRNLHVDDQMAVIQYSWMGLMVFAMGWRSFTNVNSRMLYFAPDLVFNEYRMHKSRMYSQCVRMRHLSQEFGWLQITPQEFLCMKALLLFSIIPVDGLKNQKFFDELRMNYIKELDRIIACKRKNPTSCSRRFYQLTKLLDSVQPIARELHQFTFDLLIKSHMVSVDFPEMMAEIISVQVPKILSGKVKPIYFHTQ

CCC(C)(O)CCC=C(C)C (stereo unspecified)
inactive: [1] | [2] | [3] | [4]

C=CC(=O)NCOCC(C)C
inactive: [1] | [2] | [3] | [4] | [5]

CCCCCCCCSCCO
not listed: [3] | [9] | [10]
inactive: all other assays above

Cc1cc(C(=C2C=CC(=Nc3ccc(S(=O)(=O)O)cc3S(=O)(=O)O)C=C2)c2ccc(Nc3ccc(S(=O)(=O)O)cc3)cc2)ccc1N
inactive: [1] | [2] | [9] | [4] | [5]

CC[C@H](NC(=O)c1cc(F)ccc1NS(=O)(=O)c1cccc2cccnc12)c1ccccc1
inactive: [1] | [4]
active: [9] 57.9 µM | [3] 64.9 µM

Cc1occc1C(=O)Nc1ccc(C(=O)N2CCC(F)(F)/C(=C\C(=O)N3CCC(N4CCCCC4)CC3)c3ccccc32)cc1
not listed: [3] | [10]
inactive: all other assays above

C[C@@H]1C[C@H]2[C@@H]3CCC4=CC(=O)C=C[C@]4(C)[C@@]3(F)[C@@H](O)C[C@]2(C)[C@H]1C(=O)CO
active: [2] 13.3 µM | [3] 26.6 µM
inactive: [1] | [4] | [5]

O=C(O)C(Cc1cc(I)c(O)c(I)c1)c1ccccc1 (stereo unspecified)
inactive: [2] | [9] | [3] | [4] | [5]

Cc1cc(OI)c(C(C)C)cc1-c1cc(C(C)C)c(OI)cc1C
inactive: [2] | [9] | [3] | [4] | [5]

CCCCC(=O)O[C@]1(C(=O)CO)CC[C@H]2[C@@H]3CCC4=CC(=O)CC[C@]4(C)[C@H]3[C@@H](O)C[C@@]21C
inactive: [1] | [9] | [4] | [5]

CCCCC/C(=C\c1ccccc1)CO
inactive: [1] | [5]

Fc1c(F)c(F)c(Br)c(F)c1F
inactive: [2] | [9] | [3] | [4]

CCOC(=O)c1ccccc1OC
inactive: [2] | [9] | [3] | [4] | [5]

O=C(OCCOCCO)c1ccccc1Nc1cccc(C(F)(F)F)c1
inactive: [1] | [9] | [4] | [5]

ON(Cc1ccccc1)Cc1ccccc1
not listed: [1]
inactive: all other assays above

CCCCC(CC)COC(=O)COc1ccc(Cl)cc1C (stereo unspecified)
inactive: [1] | [4] | [5]
active: [9] 68.6 µM

C=CC(C)=CCC=C(C)C
inactive: [1] | [9] | [4] | [5]

CCN(Cc1cccc(S(=O)(=O)O)c1)c1ccc(C(=C2C=CC(=[N+](CC)Cc3cccc(S(=O)(=O)[O-])c3)C=C2)c2ccccc2)cc1
inactive: [2] | [9] | [3] | [4] | [5]

CC(C)(O)c1ccccc1CC[C@@H](SCC1(CC(=O)O)CC1)c1cccc(/C=C/c2ccc3ccc(Cl)cc3n2)c1
not listed: [1] | [6]
inactive: all other assays above

O=C(CCC1CCN(Cc2ccccc2)CC1)c1ccc2c(c1)NCCCC2
inactive: [4] | [10] | [6] | [7]
active: [2] 2.37 µM | [9] 2.98 µM | [3] 8.41 µM | [8] 29.8 µM

CC(=O)CC(c1ccc([N+](=O)[O-])cc1)c1c(O)c2ccccc2oc1=O (stereo unspecified)
inactive: [2] | [9] | [3] | [4]

Cc1oc(C)c(C(=O)Nc2ccccc2)c1C
active: [2] 13.7 µM | [9] 10.9 µM | [3] 13.7 µM

Nc1nc(Cl)nc2c1ncn2[C@@H]1O[C@H](CO)[C@@H](O)[C@@H]1F
active: [2] 0.0019 µM | [9] 0.0019 µM | [3] 0.0024 µM
inactive: [4] | [5]

CO[C@H]1C=CO[C@@]2(C)Oc3c(C)c(O)c4c(O)c(c5c(c4c3C2=O)=NC2(CCN(CC(C)C)CC2)N=5)NC(=O)/C(C)=C\C=C/[C@H](C)[C@H](O)[C@@H](C)[C@@H](O)[C@@H](C)[C@H](OC(C)=O)[C@@H]1C
active: [2] 16.8 µM and 42.3 µM | [9] 23.7 µM and 47.5 µM | [3] 11.9 µM and 30 µM
not listed: [1]
inactive: all other assays above
